According to PubChem BioAssay (NCI):
This is part of a sample that, as a whole, favours compounds with a hit. Of some 83,000 tested, about 20% had one in any assay.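 Treatment: one concentration, 48 hours, 96-well format. Scoring: percent growth, with anything below 10 considered active.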 A number with no mark means an inactive call. Calls of active or inactive are those of the source.

Legend:
Test in all cases: NCI-60 one-dose screen, 48 h (100 = growth as untreated, 0 = no growth, -100 = all killed)
Settings in all cases: 10 µM unless noted
SR leukemia = test system: SR leukemia
RPMI-8226 leukemia = test system: RPMI-8226 leukemia
OVCAR-8 ovarian = test system: OVCAR-8 ovarian
OVCAR-5 ovarian = test system: OVCAR-5 ovarian
OVCAR-4 ovarian = test system: OVCAR-4 ovarian
SK-OV-3 ovarian = test system: SK-OV-3 ovarian
IGROV1 ovarian = test system: IGROV1 ovarian
HS 578T breast = test system: HS 578T breast
NCI/ADR-RES ovarian = test system: NCI/ADR-RES ovarian
T-47D breast = test system: T-47D breast
MDA-MB-435 melanoma = test system: MDA-MB-435 melanoma
SW-620 colon = test system: SW-620 colon
MCF7 breast = test system: MCF7 breast
HCT-116 colon = test system: HCT-116 colon
HCC-2998 colon = test system: HCC-2998 colon
KM12 colon = test system: KM12 colon
BT-549 breast = test system: BT-549 breast
OVCAR-3 ovarian = test system: OVCAR-3 ovarian

| SMILES | growth (SR leukemia) | growth (RPMI-8226 leukemia) | growth (OVCAR-8 ovarian) | growth (OVCAR-5 ovarian) | growth (OVCAR-4 ovarian) | growth (SK-OV-3 ovarian) | growth (IGROV1 ovarian) | growth (HS 578T breast) | growth (NCI/ADR-RES ovarian) | growth (T-47D breast) | growth (MDA-MB-435 melanoma) | growth (SW-620 colon) | growth (MCF7 breast) | growth (HCT-116 colon) | growth (HCC-2998 colon) | growth (KM12 colon) | growth (BT-549 breast) | growth (OVCAR-3 ovarian) |
| --- | --- | --- | --- | --- | --- | --- | --- | --- | --- | --- | --- | --- | --- | --- | --- | --- | --- | --- |
| NC(=S)n1c(=O)n(-c2cccc(C(F)(F)F)c2)c(=O)c2cc(-c3ccc(F)cc3F)ccc21 | 5.69% (active) | -20.8% (active) | 10.9% | 9.62% (active) | 29.9% | -2.63% (active) | 21.2% | -2.09% (active) | 4.95% (active) | -12.9% (active) | 2.32% (active) | 15% | 1.71% (active) | 3.05% (active) | 20.1% | 6.48% (active) |  |  |
| Nn1c(=O)n(-c2cccc(C(F)(F)F)c2)c(=O)c2cc(-c3ccc(F)cc3F)ccc21 | 6.24% (active) | -19.1% (active) | 9.99% (active) | 47.2% | 28.8% | -8.64% (active) | 20.9% | 0.556% (active) | 2.58% (active) | -13.8% (active) | 3.27% (active) |  | 1.3% (active) | 3.16% (active) | 12.5% |  | -6.33% (active) |  |
| O=C(O)CC1CCN(c2ccc3nnc(Cl)n3n2)CC1 | 110% | 111% | 104% | 97.3% | 108% | 96.2% | 102% | 102% |  | 96.8% | 105% | 102% | 91.2% | 103% | 107% | 98.1% | 101% |  |
| Cc1cc2nc3c4cc(C#N)ccc4n(CCN(C)C)c3nc2cc1C | 0.51% (active) | -17.7% (active) | -33.2% (active) | 6.4% (active) | 0.732% (active) | -4.4% (active) | -1.99% (active) | -15% (active) | 5.29% (active) | 20.2% | -27.4% (active) |  |  | -33.3% (active) | -73% (active) | -3.36% (active) |  |  |
| CCN1CCN(c2ccc(NC(=O)Nc3ccc4c(ccn4-c4ccnc(C(=O)NC)c4)c3)cc2C(F)(F)F)CC1 | -2.78% (active) | 8.67% (active) | 98.4% | 89% | 87% | 80.6% | 79.3% | 34.6% |  | 90.5% | 70.4% | -56.2% (active) | 5.65% (active) | 58.6% | 93.9% |  | 73.6% |  |
| Cc1csc(/N=C(N)/N=C(\N)c2cccs2)n1 | 99% | 101% | 101% | 115% | 105% | 92.3% | 101% | 107% | 108% | 95.9% | 106% | 106% | 81.2% | 107% | 116% | 97.8% |  |  |
| NS(=O)(=O)c1cccc(Nc2nc(SCC(=O)c3ccc(Cl)cc3)nc3c2CCC3)c1 | 98.7% | 97.3% | 82.8% | 103% | 95.8% | 95.7% | 99.8% | 81% | 96.7% | 90.4% | 99.2% |  | 82.9% | 95.7% | 107% | 105% | 84.7% |  |
| Cc1ccc(CSC2=C(Cl)CN(c3ccc(Cl)cc3)C2=O)cc1 | 74.1% | 92.8% | 105% | 106% | 107% | 117% | 115% | 107% | 103% | 96.5% | 103% |  |  | 98.5% | 105% | 106% | 110% |  |
| N#CC1=C2NCCCNc3oc(nc3C#N)Cc3ccccc3CC(=N1)O2 | 36.6% | 19.9% | 97.4% | 102% | 94.5% | 102% | 93.4% | 92.4% | 97.8% | 92.6% | 95.1% | 50.7% |  | 23.4% | 114% | 93.6% |  |  |
| CC[C@]12C=CCN3CC[C@]4(C(=C(C(=O)OC)C1)Nc1cc5c(cc14)[C@@H]1[C@H](O5)[C@@H](O)[C@@]4(CC)CC(C(=O)OC)=C5Nc6cc(O)ccc6[C@@]56CCN1C46)C32 (stereo not given in full) | 5.68% (active) | -10.2% (active) | 19.4% | 20.7% | 15.4% | 24.1% | -2.81% (active) | -7% (active) | 2.99% (active) | 6.91% (active) | -38.2% (active) |  | 3.26% (active) | -70.5% (active) | -64.8% (active) | -30.2% (active) |  |  |
| Cc1ccc(NC(=O)/C=C/c2ccc(OCCCOc3ccc4c(C)cc(=O)oc4c3)cc2)cc1 | 70.2% | 90.1% | 52.3% | 91.6% | 19.9% | 79.8% | 73.3% | 40% | 52.5% | 70.3% | 77.1% | 83.5% | 73.4% | 78.9% | 80.5% | 84.8% |  |  |
| CC[C@]12CC(C(=O)OC)=C3Nc4ccccc4[C@@]34CCN(C14)[C@@H]1c3cc4c(cc3O[C@@H]1[C@H]2O)NC1=C(C(=O)OC)C[C@@]2(CC)C3N(CC[C@@]143)C[C@H]1O[C@H]12 (stereo not given in full) | 6.59% (active) | -3% (active) | 24.4% | 38.6% | 33.2% | 27.9% | 15.9% | 12.2% | 1.07% (active) | 18.2% | -10.9% (active) | 23.5% | 4.36% (active) | 2.44% (active) | -41.3% (active) | 13.4% |  |  |
| CCc1cc(OC(=O)N2CCN(CCC(C)(COC(C)(C)C)COC(C)(C)C)CC2)ccc1Nc1cc(-c2ccc(-n3cccn3)cc2)[nH]n1 | 37.9% | 60.5% | 84.3% | 89.1% | 60.8% | 105% | 67% | 68.2% | 74.5% | 61% | 85.3% | 94.8% | 50.1% | 66.3% | 91.5% | 85.6% |  |  |
| Fc1ccc(-c2cn3c(-c4c[nH]c5ccc(Br)cc45)csc3n2)cc1 | 88.7% | 77.8% | 74.8% | 73.8% | 34.3% | 84.4% | 63.7% | 14% | 48.7% | 66.3% | 83.1% |  | 60.9% | 73.8% | 100% | 66.5% | 95.4% |  |
| CN1CCN(c2ccc(Nc3nc(NCCNS(=O)(=O)c4ccccc4)c4sccc4n3)cc2)CC1 | 117% | 102% | 106% | 102% | 92.5% | 107% | 95.9% | 88.1% |  | 86.3% | 105% | 101% | 92.1% | 96% | 106% | 103% | 108% |  |
| CC1=C(C)C(=O)C(Nc2cccc(C(F)(F)F)c2)=C(Br)C1=O | 26.1% | -10.8% (active) | 97% | 128% | 81.4% | 86% |  | 99.4% | 103% | 17.6% | 103% | 48.7% | 52.3% | 20% | 108% | 90.7% | 110% | 103% |
